# Data from PubChem BioAssay (Tox21).
# Several values for one entry are separate records, joined by “and”; a condition that tells them apart may be missing. Equal entries are not always repeated. Results filed as inconclusive are left out. Where a call stands in place of a potency, no number is given. Some compounds were tested as several samples or in several runs, with calls that do not always agree. Activity calls are given as the source filed them. Unless noted, the call rests on the fitted dose curve; in most records, active means well fitted curve in the direction sought with a large enough effect in the repeat runs; inconclusive means weak or mixed curves; inactive means no such curve, though single readings can be large; an effect the other way counts as inactive or inconclusive.
# Tests used:
# [1] = biological target: Thyrotropin receptor (Homo sapiens) (UniProt P16473); experiment: qHTS assay to identify small molecule agonists of the thyroid stimulating hormone receptor (TSHR) signaling pathway (AID 1224843; calls by dose curve; further: nearly all actives have a fitted effect of over 45% in size; further: potency means the concentration at half of the fitted maximal effect)
# In short: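 Agonist-mode screen: TSHR HEK293 cells received test chemicals for half an hour at room temperature, then HTRF cAMP detection reagents for one hour prior to fluorescence measurement. Each chemical ran as a 15-concentration series, triplicated.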
# [2] = qHTS assay to identify small molecule agonists of the hypoxia (HIF-1) signaling pathway - cell viability counter screen (AID 1224844; calls by dose curve; further: nearly all actives have a fitted effect of over 50% in size; further: potency means the concentration at half of the fitted maximal effect)
# In short: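 Same wells as the HIF-1 reporter screen; ME-180 cells carrying HRE-bla, 17 hr treatment at 37C; CellTiter-Glo luminescence read after 30 min at room temperature.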
# [3] = qHTS assay to identify small molecule agonists of the hypoxia (HIF-1) signaling pathway (AID 1224846; active means well fitted activation curve with a large enough effect in the signal ratio in the repeat runs, not every such curve was filed as active; the % refers to the signal ratio)
# In short: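 In ME-180 cells bearing an HRE-bla construct, 17 h treatment with DMSO-dissolved compounds at 37C was followed by CCF4-AM loading to quantify reporter induction.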
# [4] = qHTS assay to identify small molecule antagonists of the estrogen related receptor (ERR) signaling pathway from Tox21 library (AID 1224848); further: nearly all actives have a fitted effect of over 50% in size; further: potency means the concentration at half of the fitted maximal effect
# In short: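 Quantitative high-throughput format: ERR reporter cells (2,000/well) pre-incubated 6 h, treated 18 h at 37 C with compounds in DMSO alongside positive and negative controls, then read by ONE-Glo luminescence.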
# [5] = qHTS assay to identify small molecule agonists of the estrogen related receptor (ERR) signaling pathway from Tox21 library (AID 1224849; calls by dose curve; further: nearly all actives have a fitted effect of over 15% in size); conditions: ERR reporter cell line, ONE-Glo luciferase, 18 h
# In short: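 Reporter cells (ERR, NTP source) treated with Tox21 10K compounds 18 h, 37 C. Readout: ONE-Glo luminescence, 30 min RT.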
# [6] = qHTS RealTime-Glo MT Cell Viability Assay in HepG2 cells - 24 hour (AID 1224867); further: nearly all actives have a fitted effect of over 50% in size; further: potency means the concentration at half of the fitted maximal effect
# In short: (§1)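 HepG2 cells were seeded at 600 cells/well together with NanoLuc luciferase and a cell-permeant prosubstrate, preincubated 5 h at 37 C/5% CO2, then pin-dosed with compounds in DMSO. Nonlytic luminescence from viable cells was read at each time point.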
# [7] = qHTS RealTime-Glo MT Cell Viability Assay in HEK293 cells - 32 hour (AID 1224868); further: nearly all actives have a fitted effect of over 50% in size; further: potency means the concentration at half of the fitted maximal effect
# In short: (§2)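 HEK293 cells were seeded at 600 cells/well together with NanoLuc luciferase and cell-permeant prosubstrate, preincubated 5 h at 37 C/5% CO2, then given compound in DMSO by pintool. Luminescence from viable-cell prosubstrate reduction was read repeatedly over 40 h.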
# [8] = A CellTox Green Cytotoxicity Assay to monitor cytotoxicity in HEK293 cells - 0 hour (AID 1224869); further: nearly all actives have a fitted effect of over 50% in size; further: potency means the concentration at half of the fitted maximal effect
# In short: (§3)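 Homogeneous no-lysis format: HEK293 cell suspension mixed with CellTox Green reagent, seeded, incubated 5 h at 37 C/5% CO2, then dosed by pintool with compound in DMSO.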
# [9] = qHTS RealTime-Glo MT Cell Viability Assay in HepG2 cells - 40 hour (AID 1224870); further: nearly all actives have a fitted effect of over 50% in size; further: potency means the concentration at half of the fitted maximal effect
# In short: (§4)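 HepG2 cells (600/well) mixed with RealTime-Glo MT reagent, settled 5 h at 37 C/5% CO2 before compound addition. Nonlytic NanoLuc luminescence from viable-cell prosubstrate reduction read repeatedly during 40 h treatment at 37 C.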
# [10] = qHTS RealTime-Glo MT Cell Viability Assay in HEK293 cells - 16 hour (AID 1224872); further: nearly all actives have a fitted effect of over 50% in size; further: potency means the concentration at half of the fitted maximal effect
# In short: as §2
# [11] = qHTS RealTime-Glo MT Cell Viability Assay in HepG2 cells - 8 hour (AID 1224873); further: nearly all actives have a fitted effect of over 55% in size; further: potency means the concentration at half of the fitted maximal effect
# In short: as §4
# [12] = qHTS RealTime-Glo MT Cell Viability Assay in HEK293 cells - 40 hour (AID 1224874); conditions: RealTime-Glo luminescence; max response: stronger effect = lower value; further: nearly all actives have a fitted effect of over 50% in size; further: potency means the concentration at half of the fitted maximal effect
# In short: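 Measured as luminescence from the same continuously cultured HEK293 wells at successive time points (0, 8, 16, 24, 32, 40 h) after compound addition. Reagent present from seeding; dosing at 5 h; incubation 37 C.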
# [13] = A CellTox Green Cytotoxicity Assay to monitor cytotoxicity in HEK293 cells - 24 hour (AID 1224875); further: nearly all actives have a fitted effect of over 45% in size; further: potency means the concentration at half of the fitted maximal effect
# In short: as §3
# [14] = A CellTox Green Cytotoxicity Assay to monitor cytotoxicity in HepG2 cells - 16 hour (AID 1224876); further: nearly all actives have a fitted effect of over 45% in size; further: potency means the concentration at half of the fitted maximal effect
# In short: (§5)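 Fluorescent DNA-binding dye, 600 HepG2 cells/well, 5 h preincubation then compound in DMSO; same plates read at 0–40 h, 37 C.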
# [15] = qHTS RealTime-Glo MT Cell Viability Assay in HepG2 cells - 32 hour (AID 1224877); further: nearly all actives have a fitted effect of over 55% in size; further: potency means the concentration at half of the fitted maximal effect
# In short: as §1
# [16] = A CellTox Green Cytotoxicity Assay to monitor cytotoxicity in HepG2 cells - 24 hour (AID 1224878); further: nearly all actives have a fitted effect of over 45% in size; further: potency means the concentration at half of the fitted maximal effect
# In short: as §5
# [17] = A CellTox Green Cytotoxicity Assay to monitor cytotoxicity in HepG2 cells - 40 hour (AID 1224879); further: nearly all actives have a fitted effect of over 40% in size; further: potency means the concentration at half of the fitted maximal effect
# In short: as §5
# [18] = qHTS assay to identify small molecule agonists of H2AX - cell viability counter screen (AID 1224847; calls by dose curve; further: nearly all actives have a fitted effect of over 30% in size; further: potency means the concentration at half of the fitted maximal effect)
# In short: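 CHO-K1 cells plated overnight at 37C, then exposed 3 h at 37C to compounds at 15 concentrations (0.76% DMSO final). Viability by CellTiter-Glo luminescence after 30 min at room temperature.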
# [19] = A CellTox Green Cytotoxicity Assay to monitor cytotoxicity in HEK293 cells - 40 hour (AID 1224871); further: nearly all actives have a fitted effect of over 45% in size; further: potency means the concentration at half of the fitted maximal effect
# In short: as §3
# [20] = qHTS assay to identify small molecule agonists of H2AX (AID 1224845; active means well fitted activation curve with a large enough effect in the signal ratio in the repeat runs, not every such curve was filed as active; the % refers to the signal ratio)
# In short: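 Wild-type CHO-K1 cells, plated overnight, exposed 3hr at 37C to 15 concentrations (0.76% DMSO final). Lysed, then HTRF anti-pH2AX (S139) cryptate and anti-H2AX-d2 antibodies, 24 hr room temperature; 665/620 nm emission read.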
# Chain of Thyrotropin receptor (Homo sapiens) (P16473 whole entry, looked up): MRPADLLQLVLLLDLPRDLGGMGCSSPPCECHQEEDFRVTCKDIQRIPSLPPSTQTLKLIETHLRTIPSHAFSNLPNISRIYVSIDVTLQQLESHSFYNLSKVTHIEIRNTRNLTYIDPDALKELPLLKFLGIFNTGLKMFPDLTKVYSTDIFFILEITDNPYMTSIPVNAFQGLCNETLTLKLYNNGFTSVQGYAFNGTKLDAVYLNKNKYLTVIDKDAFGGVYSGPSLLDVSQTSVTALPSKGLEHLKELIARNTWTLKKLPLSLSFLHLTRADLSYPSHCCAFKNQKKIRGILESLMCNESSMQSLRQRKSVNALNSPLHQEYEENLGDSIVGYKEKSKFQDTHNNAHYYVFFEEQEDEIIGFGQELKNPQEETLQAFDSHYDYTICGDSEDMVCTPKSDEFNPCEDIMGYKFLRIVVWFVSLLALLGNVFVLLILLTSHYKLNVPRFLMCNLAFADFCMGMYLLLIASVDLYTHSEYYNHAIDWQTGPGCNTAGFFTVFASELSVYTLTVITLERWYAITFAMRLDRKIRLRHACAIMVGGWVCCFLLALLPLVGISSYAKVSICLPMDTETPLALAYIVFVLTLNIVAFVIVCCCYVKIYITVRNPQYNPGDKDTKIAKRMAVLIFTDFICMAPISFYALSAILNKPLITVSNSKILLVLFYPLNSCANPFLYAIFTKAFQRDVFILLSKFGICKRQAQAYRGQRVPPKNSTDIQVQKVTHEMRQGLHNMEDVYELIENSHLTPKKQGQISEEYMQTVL
structure (smiles),measurement,setting,value
O=CC(=O)c1ccccc1,Potency,[1],27.3 µM (active)
same,Potency,[2],inactive
same,outcome,[3],inactive
same,Potency,[4],inactive
same,"activity change, positive = activation",[5]; at 92.4 µM (top of the series),-0.129% (inactive)
same,Potency,[6],inactive
same,Potency,[7],inactive
same,Potency,[8],inactive
same,Potency,[9],inactive
same,Potency,[10],inactive
same,Potency,[11],inactive
same,max response,[12],13% (inactive)
same,Potency,[13],inactive
same,Potency,[14],inactive
same,Potency,[15],inactive
same,Potency,[16],inactive
same,Potency,[17],inactive
CN(C)C(=S)SC(=S)N(C)C,Potency,[1],inactive
same,Potency,[2],2 µM (active) and 1.23 µM (active)
same,Potency,[18],92.1 µM (active) and 31.8 µM (active)
same,Potency,[4],886 nM (active) and 1.09 µM (active) and 1.19 µM (active)
same,"activity change, positive = activation",[5]; at 42.5 µM (top of the series),-68.6% (inactive)
same,"activity change, positive = activation",[5]; at 92.4 µM (top of the series),-79.6% (inactive) and -76.2% (inactive)
same,Potency,[6],1.74 µM (active) and 2.68 µM (active)
same,Potency,[7],1.78 µM (active) and 1.55 µM (active) and 6.74 µM (active)
same,Potency,[8],inactive
same,Potency,[9],1.38 µM (active) and 3.01 µM (active)
same,Potency,[19],1.59 µM (active) and 3.09 µM (active) and 3.79 µM (active)
same,Potency,[10],2.24 µM (active) and 2.75 µM (active) and 6.74 µM (active)
same,Potency,[12],1.59 µM (active) and 1.23 µM (active) and 6.01 µM (active)
same,Potency,[13],3.99 µM (active) and 21.9 µM (active)
same,Potency,[14],inactive and 3.89 µM (active)
same,Potency,[15],1.55 µM (active) and 3.38 µM (active)
same,Potency,[16],3.17 µM (active) and 2.45 µM (active) and 2.39 µM (active)
same,Potency,[17],2.52 µM (active) and 1.38 µM (active) and 2.39 µM (active)
O=C1OC2(c3ccccc31)c1cc(Br)c(O)c(Br)c1Oc1c2cc(Br)c(O)c1Br,Potency,[2],inactive
same,Potency,[18],inactive
same,Potency,[6],inactive
same,Potency,[7],inactive
same,Potency,[8],11.1 µM (active) and 17.9 µM (active) and 23.9 µM (active)
same,Potency,[9],inactive
same,Potency,[19],3.95 µM (active) and 11.3 µM (active) and 7.56 µM (active)
same,Potency,[10],inactive
same,Potency,[11],inactive
same,max response,[12],-26.3% (inactive) and -6.61% (inactive)
same,Potency,[13],4.43 µM (active) and 7.11 µM (active) and 9.52 µM (active)
same,Potency,[14],4.97 µM (active) and 14.2 µM (active) and 23.9 µM (active)
same,Potency,[15],inactive
same,Potency,[16],4.97 µM (active) and 12.7 µM (active) and 23.9 µM (active)
same,Potency,[17],5.58 µM (active) and 14.2 µM (active) and 23.9 µM (active)
CN1CCC[C@H]1c1cccnc1,Potency,[2],inactive
same,Potency,[20],inactive
same,Potency,[18],inactive
same,Potency,[6],inactive
same,Potency,[7],inactive
same,Potency,[8],inactive
same,Potency,[9],inactive
same,Potency,[19],inactive
same,Potency,[10],inactive
same,Potency,[11],inactive
same,max response,[12],-1.49% (inactive) and 19.5% (inactive) and 2.35% (inactive)
same,Potency,[13],inactive
same,Potency,[14],inactive
same,Potency,[15],inactive
same,Potency,[16],inactive
same,Potency,[17],inactive
CC1(C)S[C@@H]2[C@H](NC(=O)[C@H](N)c3ccccc3)C(=O)N2[C@H]1C(=O)O,Potency,[1],inactive
same,Potency,[2],inactive
same,Potency,[18],inactive
same,Potency,[8],inactive
same,Potency,[19],inactive
same,Potency,[13],inactive
same,Potency,[14],inactive
same,Potency,[16],inactive
same,Potency,[17],inactive
Cc1ccc(S(=O)(=O)O)cc1,Potency,[2],inactive
same,Potency,[20],inactive
same,outcome,[3],inactive
same,Potency,[18],inactive
same,Potency,[6],inactive
same,Potency,[7],inactive
same,Potency,[8],inactive
same,Potency,[9],inactive
same,Potency,[19],inactive
same,Potency,[10],inactive
same,Potency,[11],inactive
same,max response,[12],2.66% (inactive) and 6.16% (inactive) and 6.13% (inactive)
same,Potency,[13],inactive
same,Potency,[14],inactive
same,Potency,[15],inactive
same,Potency,[16],inactive
same,Potency,[17],inactive
CCc1nc(N)nc(N)c1-c1ccc(Cl)cc1,Potency,[2],inactive
same,Potency,[18],inactive and 8.98 µM (active) and 12.4 µM (active)
same,Potency,[6],inactive
same,Potency,[7],3.52 µM (active) and 12.3 µM (active)
same,Potency,[8],inactive
same,Potency,[9],inactive
same,Potency,[19],inactive
same,Potency,[10],inactive
same,Potency,[11],inactive
same,Potency,[12],3.52 µM (active) and 12.3 µM (active) and 5.35 µM (active)
same,Potency,[13],inactive
same,Potency,[14],inactive
same,Potency,[15],inactive
same,Potency,[16],inactive
same,Potency,[17],inactive
CN1CCc2cccc3c2[C@H]1Cc1ccc(O)c(O)c1-3,Potency,[2],39.3 µM (active) and 16.3 µM (active)
same,Potency,[18],inactive
same,Potency,[4],24.6 µM (active) and 18.1 µM (active)
same,"activity change, positive = activation",[5]; at 42.5 µM (top of the series),-69.6% (inactive) and -53% (inactive)
same,"activity change, positive = activation",[5]; at 92.4 µM (top of the series),-66.3% (inactive)
same,Potency,[6],44.1 µM (active) and 16.3 µM (active) and 23.9 µM (active)
same,Potency,[7],15.7 µM (active) and 8.17 µM (active) and 23.9 µM (active)
same,Potency,[8],inactive
same,Potency,[9],18.3 µM (active)
same,Potency,[19],55.5 µM (active) and inactive
same,Potency,[10],15.7 µM (active) and 10.3 µM (active)
same,Potency,[11],49.5 µM (active)
same,Potency,[12],15.7 µM (active) and 10.3 µM (active) and 21.3 µM (active)
same,Potency,[13],inactive
same,Potency,[14],inactive
same,Potency,[15],49.5 µM (active) and 16.3 µM (active)
same,Potency,[16],inactive
same,Potency,[17],49.5 µM (active) and 18.3 µM (active) and inactive
COc1ccc(CN(CCN(C)C)c2ccccn2)cc1,Potency,[20],inactive
same,Potency,[18],inactive
same,Potency,[8],inactive
same,Potency,[19],inactive
same,Potency,[13],inactive
same,Potency,[14],inactive
same,Potency,[16],inactive
same,Potency,[17],inactive
Cc1c(C(=O)O)c(O)cc2c1C(=O)c1c(O)c([C@@H]3O[C@H](CO)[C@@H](O)[C@H](O)[C@H]3O)c(O)c(O)c1C2=O,Potency,[2],inactive
same,outcome,[3],inactive
same,Potency,[18],55.3 µM (active) and 56.6 µM (active) and 31 µM (active)
same,Potency,[6],inactive
same,Potency,[7],inactive
same,Potency,[8],inactive
same,Potency,[9],inactive
same,Potency,[19],inactive
same,Potency,[10],inactive
same,Potency,[11],inactive
same,max response,[12],-10.5% (inactive) and -11.6% (inactive) and 0.861% (inactive)
same,Potency,[13],inactive
same,Potency,[14],inactive
same,Potency,[15],inactive
same,Potency,[16],inactive
same,Potency,[17],inactive
COc1cccc(O)c1O,outcome,[3],inactive
same,Potency,[18],inactive
same,Potency,[6],inactive
same,Potency,[8],inactive
same,Potency,[9],inactive
same,Potency,[19],inactive
same,Potency,[10],inactive
same,Potency,[11],inactive
same,Potency,[13],inactive
same,Potency,[14],inactive
same,Potency,[15],inactive
same,Potency,[16],inactive
same,Potency,[17],inactive
